The source made the active and inactive calls.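 The calls were made as follows: active = max inhibition of at least 60%; inconclusive = max inhibition above 30% but below 60%; inactive = max inhibition of 30% or less.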
Biological target: Follicle-stimulating hormone receptor (Homo sapiens) (UniProt P23945)
Assay: qHTS for antagonists of the Thyroid Stimulation Hormone Receptor: Hit Validation with Follickle Stimulating Hormone Receptor (FSHR)
Conditions: FSHR-expressing cells, cAMP HTRF, antagonist counterscreen; stronger effect = higher value
Description: The thyroid-stimulating hormone receptor (TSHR) is a member of the 7 trans-membrane-spanning receptor (7TMR) family of cell surface receptors. TSHR-mediated hyperthyroidism is important in thyroid pathology. The development of small molecule antagonists of TSHR may lead to therapeutic approaches for TSHR-mediated hyperthyroidism caused by constitutively activating mutations or stimulating auto-antibodies associated with Graves' disease. Graves' disease is the leading cause of hyperthyroidism and is caused by autoantibodies that stimulate TSHR (TsAbs) causing thyroid growth and unregulated overproduction of thyroid hormones and existing treatments have liabilities (agranulocytosis). In addition, TSHRs are known to be expressed in multiple extrathyroidal tissues including bone, brain, kidney, testis, fat and cells of the immune system but the role of the TSHR in these tissues is not clear. Therefore, TSHR antagonists/inverse agonists could be used as probes of extrathyroidal TSHR function. Finally, TSHR inverse agonists, which are a subclass of antagonists that inhibit agonist-independent (or basal or constitutive) TSHR signaling, could be used to inhibit TSH-independent signaling in patients with recurrent or metastatic thyroid cancer who are receiving thyroid hormone to suppress TSH. In collaboration between scientist from the NCGC and the NIDDK, a miniaturized HTRF high-throughput screen was developed. It's a cell based assay, where an anti cAMP antibody contains a fluorescent cryptate tag (excitation 337 nm; emission 620 nm) and the acceptor is cAMP-d2 (excitation 620 nm; emission 665 nm). When antibody and cAMP-d2 interact and are excited by a 337 nm light, a FRET occurs resulting in emission at 665 nm. The assay is competition between cAMP-d2 and cAMP (from the cell lysate). The homogeneous protocol allows for one step dispense after stimulation that is automation friendly. This is a hit validation assay in a counterscreen using FSHR, a closely related hormone receptor NIH Chemical Genomics Center [NCGC] NIH Molecular Libraries Probe Centers Network [MLPCN] Grant: MH090855 Assay Provider: Marvin Gershengorn, NIDDK
An anti cAMP antibody contains a fluorescent cryptate tag (excitation 337 nm; emission 620 nm) and the acceptor is cAMP-d2 (excitation 620 nm; emission 665 nm). When antibody and cAMP-d2 interact and are excited by a 337 nm light, a FRET occurs resulting in emission at 665 nm. The assay is competition between cAMP-d2 and cAMP (from the cell lysate). The homogeneous protocol allows for one step dispense after stimulation that is automation friendly.

Sequence of Follicle-stimulating hormone receptor (Homo sapiens) (P23945 whole entry, looked up): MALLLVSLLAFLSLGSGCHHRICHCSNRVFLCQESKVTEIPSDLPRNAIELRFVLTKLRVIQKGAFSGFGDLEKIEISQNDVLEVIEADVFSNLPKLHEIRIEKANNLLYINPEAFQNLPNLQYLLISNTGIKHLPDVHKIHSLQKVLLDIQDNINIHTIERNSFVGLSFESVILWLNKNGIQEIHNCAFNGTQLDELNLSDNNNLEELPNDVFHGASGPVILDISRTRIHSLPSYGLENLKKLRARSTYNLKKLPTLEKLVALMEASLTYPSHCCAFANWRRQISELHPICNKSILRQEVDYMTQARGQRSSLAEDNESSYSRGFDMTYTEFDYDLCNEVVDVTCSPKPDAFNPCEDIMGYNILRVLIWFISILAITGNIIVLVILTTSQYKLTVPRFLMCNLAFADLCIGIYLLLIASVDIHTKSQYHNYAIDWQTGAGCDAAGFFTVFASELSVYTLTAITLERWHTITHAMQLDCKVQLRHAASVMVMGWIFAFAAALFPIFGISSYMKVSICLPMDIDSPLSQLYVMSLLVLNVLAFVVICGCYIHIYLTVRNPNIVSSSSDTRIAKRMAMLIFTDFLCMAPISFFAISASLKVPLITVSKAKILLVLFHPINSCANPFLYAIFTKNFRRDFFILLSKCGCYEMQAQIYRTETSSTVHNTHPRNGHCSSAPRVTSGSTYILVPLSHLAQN

Structure (SMILES) | max inhibition
O=C(COc1cccc2ccccc12)Nc1ccc(Cl)cc1C(=O)O | 62.5% (active)
Cc1ccc(-n2[nH]c(C)c(/C=N/Nc3ccc([N+](=O)[O-])cc3[N+](=O)[O-])c2=O)cc1C | 81.1% (active)
O=C1/C(=C\c2cc([N+](=O)[O-])ccc2O)SC(=S)N1Cc1ccc(Cl)cc1 | 94.2% (active)
O=c1cc(C(F)(F)F)[nH]c2c(C(F)(F)F)cccc12 | 82.4% (active)
COc1ccc(OCC(=O)NC(=S)Nc2ccc(N3CCOCC3)c(Cl)c2)cc1 | 87.6% (active)
CCC(=O)OCCNc1cc(Sc2nccn2C)c2nonc2c1[N+](=O)[O-] | 20%
CC(=O)Oc1c(C)cc(Cl)cc1C(=O)Nc1ccc([N+](=O)[O-])cc1Cl | 63.6% (active)
COc1ccc(-c2csc(/C(C#N)=C\c3ccc(O)c([N+](=O)[O-])c3)n2)cc1OC | 87.2% (active)

From PubChem BioAssay AID602448 (National Center for Advancing Translational Sciences (NCATS), 2012)
